Test results from PubChem BioAssay (EPA / NIEHS).
Results filed as inconclusive are left out. The source made the active and inactive calls. How the source made its calls: active means hit-call score of the fitted dose curve at least 0.9, where 1 is the maximum; inconclusive means response in the unintended direction; inactive means score below 0.9.

Experiments:
[1] = read-out: ABC Transporter (ABCB1), ABCB1 (gene 5243); assay: CLD_ABCB1_24hr: CellzDirect (CLD) Gene Expression Assay for ABC Transporter (ABCB1) at 24 hours (AID 2283684)
In short: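 Primary human hepatocytes, two donor preparations, dosed daily with fresh solutions; vehicle 0.2% DMSO; harvested at 24 h. ABCB1 mRNA measured by quantitative nuclease protection assay (chemiluminescence); morphology-based cytotoxicity annotated.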

[2] = read-out: Cytochrome P450 2B6 (Homo sapiens) (UniProt P20813); assay: CLD_CYP2B6_24hr: CellzDirect (CLD) Gene Expression Assay for xenobiotic metabolism (CYP2B6) at 24 hours (AID 2283686)
In short: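 Primary human hepatocytes dosed daily for two days with fresh solutions, harvested at 24 hours; mRNA induction quantified by qNPA chemiluminescence, gain of signal vs 0.2% DMSO vehicle. Cytotoxicity annotated from phase-contrast morphology.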

[3] = read-out: Cytochrome P450 2C9 (Homo sapiens) (UniProt P11712); assay: CLD_CYP2C9_24hr: CellzDirect (CLD) Gene Expression Assay for xenobiotic metabolism (CYP2C9) at 24 hours (AID 2283688)
Experimental: (§1) CLD_24hr is a cell-based, multiplexed-readout assay that uses hepatocyte, a human liver primary cell, with measurements taken at 24 hours after chemical dosing in a 96-well plate.CLD_CYP2C9_24hr is one of 16 assay component(s) measured or calculated from the CLD_24hr assay. It is designed to make measurements of mRNA induction, a form of inducible reporter, as detected with chemiluminescence signals by Quantitative Nuclease Protection Assay (qNPA) technology.Data from the assay component CLD_CYP2C9_24hr was analyzed at the endpoint, CLD_CYP2C9_24hr, in the positive analysis fitting direction relative to DMSO as the negative control and baseline of activity. Using a type of inducible reporter, gain-of-signal activity can be used to understand changes in the reporter gene as they relate to the gene CYP2C9. Furthermore, this assay endpoint can be referred to as a primary readout. To generalize the intended target to other relatable targets, this assay endpoint is annotated to the cyp intended target family, where subfamily is xenobiotic metabolism.
(§2) Human hepatocyte cultures were treated daily for two consecutive days with fresh dosing solutions containing appropriate concentrations of the 320 ToxCast chemicals (chemical identities were blinded to CellzDirect and other ToxCast collaborators), vehicle control (0.2% DMSO), and positive control inducers as summarized in Table 1. […] These replicate data, coupled with internal replicates designed within the blinded ToxCast chemical library, provided additional data to evaluate interindividual differences between hepatocyte preparations and their potential impact on chemical profiles.Cell morphology and integrity were evaluated using phase-contrast microscopy as an indicator of hepatocyte cell health (Tyson & Green, 1987). Cultures for each treatment group (i.e., media, vehicle [0.2% DMSO], positive control inducers [multiple concentrations], and the ToxCast chemicals [multiple concentrations]) were observed and cell morphology was assessed relative to vehicle control cultures at each harvest time point (0, 6, 24, or 48 h). […]

[4] = read-out: Cytochrome P450 3A4 (Homo sapiens) (UniProt P08684); assay: CLD_CYP3A4_24hr: CellzDirect (CLD) Gene Expression Assay for xenobiotic metabolism (CYP3A4) at 24 hours (AID 2283689)
Experimental: as §1, with “plate.CLD_CYP3A4_24hr” for “plate.CLD_CYP2C9_24hr”, “CLD_CYP3A4_24hr” for “CLD_CYP2C9_24hr”, “CLD_CYP3A4_24hr,” for “CLD_CYP2C9_24hr,”, “CYP3A4.” for “CYP2C9.”
Human hepatocyte cultures were treated daily for two consecutive days with fresh dosing solutions containing appropriate concentrations of the 320 ToxCast chemicals (chemical identities were blinded to CellzDirect and other ToxCast collaborators), vehicle control (0.2% DMSO), and positive control inducers as summarized in Table 1. Due to the large number of treatment groups and chemicals examined, the ToxCast chemicals were divided into two groups (spanning two independent cultures of hepatocytes from separate donor preparations (Hu778: ToxCast plates 1 and 2; Hu776: ToxCast plates 3 and 4). Each preparation of human hepatocyte cultures was treated with respective vehicle control, medium only control, set of six positive controls/reference chemicals for the five hepatic receptor pathways, and a subset of eight of the ToxCast chemicals (indoxacarb, pyrithiobac-sodium, norflurazon, cyhalofop-butyl, methomyl, thiram, acetochlor, and propiconazole). These replicate data, coupled with internal replicates designed within the blinded ToxCast chemical library, provided additional data to evaluate interindividual differences between hepatocyte preparations and their potential impact on chemical profiles.Cell morphology and integrity were evaluated using phase-contrast microscopy as an indicator of hepatocyte cell health (Tyson & Green, 1987). Cultures for each treatment group (i.e., media, vehicle [0.2% DMSO], positive control inducers [multiple concentrations], and the ToxCast chemicals [multiple concentrations]) were observed and cell morphology was assessed relative to vehicle control cultures at each harvest time point (0, 6, 24, or 48 h). […] Images were evaluated at the conclusion of the study to assess changes in cell integrity and account for the effects of chemical exposure on uncharacteristic changes in concentration-dependent gene expression profiles. The results from these determinations of apparent cytotoxicity were annotated (yes/no) alongside the corresponding qNPA data for reference.At the conclusion of each treatment period, hepatocyte cultures (96-well) were washed with 1 volume of HBSS, lysed by addition of 25 ul ArrayPlate lysis buffer (HTG, Tucson, AZ), and 70 ul/well of Denaturation Oil, denatured by incubation at 95C for 10 min, and frozen at approximately -70C until analysis by nuclease protection assay (qNPA) (Roberts et al., 2007). […]

[5] = read-out: Glyceraldehyde-3-phosphate dehydrogenase (Homo sapiens) (UniProt P04406); assay: CLD_GAPDH_24hr: CellzDirect (CLD) Gene Expression Assay for Baseline Control (Glyceraldehyde 3-phosphate dehydrogenase) at 24 hours (AID 2283692)
Experimental: CLD_24hr is a cell-based, multiplexed-readout assay that uses hepatocyte, a human liver primary cell, with measurements taken at 24 hours after chemical dosing in a 96-well plate.CLD_GAPDH_24hr is one of 16 assay component(s) measured or calculated from the CLD_24hr assay. It is designed to make measurements of mRNA induction, a form of inducible reporter, as detected with chemiluminescence signals by Quantitative Nuclease Protection Assay (qNPA) technology.Data from the assay component CLD_GAPDH_24hr was analyzed at the endpoint, CLD_GAPDH_24hr, in the positive analysis fitting direction relative to DMSO as the negative control and baseline of activity. Using a type of inducible reporter, gain-of-signal activity can be used to understand changes in the reporter gene as they relate to the gene GAPDH. Furthermore, this assay endpoint can be referred to as a secondary readout, because this assay has produced multiple assay endpoints where this one serves a background control function. […]
as §2

[6] = read-out: alkyl and aryl transferase (GSTA2), GSTA2 (gene 2939); assay: CLD_GSTA2_24hr: CellzDirect (CLD) Gene Expression Assay for alkyl and aryl transferase (GSTA2) at 24 hours (AID 2283693)
In short: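 Primary human hepatocytes (two donor preparations) dosed daily for two days with chemicals at multiple concentrations (vehicle 0.2% DMSO); GSTA2 mRNA at 24 h measured by qNPA chemiluminescence, gain-of-signal versus DMSO.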

[7] = read-out: Broad substrate specificity ATP-binding cassette transporter ABCG2 (Homo sapiens) (UniProt Q9UNQ0); assay: CLD_ABCG2_24hr: CellzDirect (CLD) Gene Expression Assay for ABC Transporter (ABCG2) at 24 hours (AID 2283685)
In short: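 Primary human hepatocytes were dosed daily with ToxCast chemicals at multiple concentrations (vehicle 0.2% DMSO). ABCG2 mRNA was measured at 24 h by qNPA chemiluminescence; induction was scored as gain of signal versus DMSO.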

[8] = read-out: Cytochrome P450 2C19 (Homo sapiens) (UniProt P33261); assay: CLD_CYP2C19_24hr: CellzDirect (CLD) Gene Expression Assay for xenobiotic metabolism (CYP2C19) at 24 hours (AID 2283687);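 further: activity means mRNA induction above DMSO vehicle baseline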
Experimental: as §1, with “plate.CLD_CYP2C19_24hr” for “plate.CLD_CYP2C9_24hr”, “CLD_CYP2C19_24hr” for “CLD_CYP2C9_24hr”, “CLD_CYP2C19_24hr,” for “CLD_CYP2C9_24hr,”, “CYP2C19.” for “CYP2C9.”
as §2

[9] = read-out: organic anion transporter (SLCO1B1), SLCO1B1 (gene 10599); assay: CLD_SLCO1B1_24hr: CellzDirect (CLD) Gene Expression Assay for organic anion transporter (SLCO1B1) at 24 hours (AID 2283690)
In short: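 Primary human hepatocytes (two donor preparations) dosed daily for two days with chemicals at multiple concentrations, 0.2% DMSO vehicle. SLCO1B1 mRNA at 24 h measured by qNPA chemiluminescence; induction fitted relative to DMSO.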

[10] = read-out: HMG-CoA synthase (HMGCS2), HMGCS2 (gene 3158); assay: CLD_HMGCS2_24hr: CellzDirect (CLD) Gene Expression Assay for HMG-CoA synthase (HMGCS2) at 24 hours (AID 2283691)
In short: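 Primary human hepatocytes from two donor preparations, dosed daily with fresh solutions; vehicle 0.2% DMSO, 24 h harvest. HMGCS2 mRNA quantified by qNPA with S1 nuclease digestion and chemiluminescence; gain fitted versus DMSO, cytotoxicity annotated by morphology.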

Measured: AC50

Sequence of Cytochrome P450 3A4 (Homo sapiens) (P08684 whole entry, looked up): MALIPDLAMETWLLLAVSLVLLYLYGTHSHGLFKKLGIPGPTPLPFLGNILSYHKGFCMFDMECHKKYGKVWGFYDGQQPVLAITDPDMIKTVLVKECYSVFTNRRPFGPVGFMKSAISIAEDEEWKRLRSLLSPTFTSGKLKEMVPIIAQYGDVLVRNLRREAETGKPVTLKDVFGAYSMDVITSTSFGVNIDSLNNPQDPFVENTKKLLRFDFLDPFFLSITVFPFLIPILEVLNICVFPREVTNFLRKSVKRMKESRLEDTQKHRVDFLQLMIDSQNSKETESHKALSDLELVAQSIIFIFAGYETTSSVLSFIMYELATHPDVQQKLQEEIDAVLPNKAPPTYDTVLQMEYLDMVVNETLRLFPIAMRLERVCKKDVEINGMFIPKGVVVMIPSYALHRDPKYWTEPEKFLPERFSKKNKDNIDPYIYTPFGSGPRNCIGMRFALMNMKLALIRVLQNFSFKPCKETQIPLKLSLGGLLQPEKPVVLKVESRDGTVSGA
Sequence of Cytochrome P450 2C19 (Homo sapiens) (P33261 whole entry, looked up): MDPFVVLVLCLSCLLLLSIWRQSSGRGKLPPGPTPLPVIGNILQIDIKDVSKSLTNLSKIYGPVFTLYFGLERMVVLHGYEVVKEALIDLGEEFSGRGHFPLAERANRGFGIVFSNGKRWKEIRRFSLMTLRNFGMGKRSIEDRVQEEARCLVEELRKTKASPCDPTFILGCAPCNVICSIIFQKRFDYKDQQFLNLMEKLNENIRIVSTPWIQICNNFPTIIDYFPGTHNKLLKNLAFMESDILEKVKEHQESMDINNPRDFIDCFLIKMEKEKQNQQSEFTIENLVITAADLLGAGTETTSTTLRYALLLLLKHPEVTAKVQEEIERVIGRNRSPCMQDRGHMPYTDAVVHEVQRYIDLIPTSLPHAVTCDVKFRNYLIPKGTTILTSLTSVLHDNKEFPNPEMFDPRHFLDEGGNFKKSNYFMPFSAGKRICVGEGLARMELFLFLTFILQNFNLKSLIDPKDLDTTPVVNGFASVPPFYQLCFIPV
Sequence of Glyceraldehyde-3-phosphate dehydrogenase (Homo sapiens) (P04406 whole entry, looked up): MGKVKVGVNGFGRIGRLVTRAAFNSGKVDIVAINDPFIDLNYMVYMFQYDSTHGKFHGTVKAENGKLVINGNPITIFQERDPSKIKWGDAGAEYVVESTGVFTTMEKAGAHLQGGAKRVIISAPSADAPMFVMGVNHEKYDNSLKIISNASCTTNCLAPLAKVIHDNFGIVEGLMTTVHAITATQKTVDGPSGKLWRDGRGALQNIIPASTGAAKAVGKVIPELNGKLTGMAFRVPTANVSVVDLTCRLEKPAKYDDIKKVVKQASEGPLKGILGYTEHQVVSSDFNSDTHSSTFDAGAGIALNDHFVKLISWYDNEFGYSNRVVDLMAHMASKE
Sequence of Broad substrate specificity ATP-binding cassette transporter ABCG2 (Homo sapiens) (Q9UNQ0 whole entry, looked up): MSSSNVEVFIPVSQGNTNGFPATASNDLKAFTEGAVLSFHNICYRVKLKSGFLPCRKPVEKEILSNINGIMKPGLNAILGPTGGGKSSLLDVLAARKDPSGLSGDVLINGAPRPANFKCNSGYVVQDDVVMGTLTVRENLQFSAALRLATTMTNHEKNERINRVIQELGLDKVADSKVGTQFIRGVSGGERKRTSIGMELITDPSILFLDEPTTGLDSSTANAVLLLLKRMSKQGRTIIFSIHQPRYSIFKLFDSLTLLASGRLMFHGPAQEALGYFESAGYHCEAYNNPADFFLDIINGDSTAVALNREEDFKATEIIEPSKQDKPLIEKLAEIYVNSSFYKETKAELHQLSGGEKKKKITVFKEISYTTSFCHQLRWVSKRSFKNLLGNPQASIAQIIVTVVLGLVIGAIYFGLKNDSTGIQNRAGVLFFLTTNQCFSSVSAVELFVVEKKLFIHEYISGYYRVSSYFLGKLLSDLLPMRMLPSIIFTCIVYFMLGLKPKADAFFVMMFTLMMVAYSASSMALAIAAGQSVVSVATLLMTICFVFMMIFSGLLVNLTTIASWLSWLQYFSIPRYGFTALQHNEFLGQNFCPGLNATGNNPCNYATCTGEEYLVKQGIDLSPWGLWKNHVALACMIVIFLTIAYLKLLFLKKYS

CCNc1nc(NC(C)C)nc(SC)n1
active: [2] 920 nM | [4] 4.22 µM
inactive: [1] | [3] | [5] | [6]

CCSC(=O)N(CC)C1CCCCC1
active: [2] 6170 nM | [4] 0.000663 µM
not listed: [3]
inactive: all other assays above

CN(C)c1nc(=O)n(C2CCCCC2)c(=O)n1C
active: [4] 3.97 µM
inactive: [1] | [2] | [8] | [9] | [5]

Cc1ccccc1CO[C@@H]1C[C@@]2(C(C)C)CC[C@]1(C)O2
active: [2] 3910 nM | [4] 20 µM
inactive: [1] | [8] | [3] | [9]

CCC(C)(CC)c1cc(NC(=O)c2c(OC)cccc2OC)on1
active: [2] 259 nM | [4] 0.0271 µM
inactive: [1] | [3] | [9]
